# Reference: publication PMC9838217, “Structure of SALL4 zinc finger domain reveals link between AT-rich DNA binding and Okihiro syndrome”
# Where a chain is given by its changes, count along the chain named.
# Target: T1, SALL4 ZFC4 R900W (HT-SELEX) (Mus musculus, UniProt Q8BX22 870-940, R900W)
# T1 sequence: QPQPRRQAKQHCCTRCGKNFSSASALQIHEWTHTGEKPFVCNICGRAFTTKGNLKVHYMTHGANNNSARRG
# Experiment: HT-SELEX; high values mean tight binding
# Conditions: protein: recombinant; vector His6-GST; dsDNA, one strand shown
# Method in brief: (§1)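 Residues 870–940 of mouse SALL4, forming zinc finger cluster 4, were expressed recombinantly, purified, and 1 µg was incubated with library DNA (1.5 µg first cycle, 200 ng later) in 100 µl of 10 mM Tris–HCl pH 7.5, 50 mM NaCl, poly(dI-dC) and DTT for 10 min at room temperature. Washed Ni2+ bead-captured complexes were PCR-amplified and reselected for up to 6 cycles in triplicate, and the products were sequenced on MiSeq and scanned for 6-mers. Binding signal is the fold change in each canonical k-mer's read fraction compared with the initial random library.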
row,Sequence,binding signal [fold-change vs cycle 0]
1,AGCGTC,0.301 ± 0.0204
2,AGCAGC,0.286 ± 0.013
3,CCGCAC,0.118 ± 0.0077
4,AGCGTG,0.35 ± 0.0043
5,CGGTCC,0.209 ± 0.0179
6,GGGCCC,0.0676 ± 0.00899
7,GAGGGC,0.201 ± 0.0133
8,GCGGTA,0.271 ± 0.0135
9,ATCGCG,0.221 ± 0.00468
10,ACTGCG,0.289 ± 0.0171
11,CGGAGC,0.166 ± 0.00611
12,CCCACG,0.214 ± 0.0117
13,GAACGC,0.308 ± 0.012
14,CCGCCC,0.0662 ± 0.0114
15,ACGCCT,0.304 ± 0.0301
16,CGCCAG,0.103 ± 0.00325
17,CGCCGA,0.0711 ± 0.00229
18,GCAGAC,0.369 ± 0.0281
19,CGGCCC,0.0477 ± 0.00335
20,CGCGAG,0.135 ± 0.0168

row,Sequence,binding signal [fold-change vs cycle 0]
1,AACGGC,0.225 ± 0.0115
2,AGGGCC,0.158 ± 0.0102
3,AGACGC,0.274 ± 0.0116
4,CGTCGA,0.282 ± 0.0144
5,CGCGTA,0.224 ± 0.0194
6,CGGGAC,0.202 ± 0.00689
7,ACCGCT,0.31 ± 0.02
8,ACAGCC,0.328 ± 0.00712
9,AGGCGG,0.136 ± 0.00959
10,GGCCAC,0.126 ± 0.019
11,CGTTGC,0.331 ± 0.00332
12,GGCCCC,0.0767 ± 0.0129
13,AGCACG,0.337 ± 0.0173
14,CGCTTC,0.316 ± 0.00396
15,GGCGCC,0.0274 ± 0.00854
16,GCCGTA,0.228 ± 0.00567
17,ACCATA,1.42 ± 0.0261
18,GCCAGA,0.289 ± 0.0233
19,GGTGCA,0.359 ± 0.0169
20,CTCTTA,1.6 ± 0.108

# Target: T2, SALL4 ZFC4 G921D (HT-SELEX) (Mus musculus, UniProt Q8BX22 870-940, G921D)
# T2 sequence: T1 sequence with W31R, G52D
# Experiment: HT-SELEX; high values mean tight binding
# Conditions: protein: recombinant; vector His6-GST; dsDNA, one strand shown
# Method in brief: as §1
row,Sequence,binding signal [fold-change vs cycle 0]
1,AGCGTC,0.444 ± 0.0717
2,AGCAGC,0.426 ± 0.0467
3,CCGCAC,0.22 ± 0.0597
4,AGCGTG,0.476 ± 0.0501
5,CGGTCC,0.324 ± 0.081
6,GGGCCC,0.178 ± 0.0632
7,GAGGGC,0.323 ± 0.085
8,GCGGTA,0.391 ± 0.0556
9,ATCGCG,0.363 ± 0.0564
10,ACTGCG,0.407 ± 0.0604
11,CGGAGC,0.286 ± 0.0677
12,CCCACG,0.319 ± 0.0528
13,GAACGC,0.446 ± 0.0568
14,CCGCCC,0.164 ± 0.0742
15,ACGCCT,0.443 ± 0.0612
16,CGCCAG,0.214 ± 0.0676
17,CGCCGA,0.179 ± 0.0757
18,GCAGAC,0.48 ± 0.0825
19,CGGCCC,0.134 ± 0.0582
20,CGCGAG,0.231 ± 0.0693

row,Sequence,binding signal [fold-change vs cycle 0]
1,AACGGC,0.356 ± 0.0593
2,AGGGCC,0.28 ± 0.0679
3,AGACGC,0.405 ± 0.0774
4,CGTCGA,0.423 ± 0.0617
5,CGCGTA,0.34 ± 0.0644
6,CGGGAC,0.33 ± 0.0639
7,ACCGCT,0.44 ± 0.0953
8,ACAGCC,0.462 ± 0.0935
9,AGGCGG,0.264 ± 0.0731
10,GGCCAC,0.253 ± 0.0792
11,CGTTGC,0.435 ± 0.0499
12,GGCCCC,0.183 ± 0.0665
13,AGCACG,0.468 ± 0.0696
14,CGCTTC,0.452 ± 0.0563
15,GGCGCC,0.102 ± 0.0477
16,GCCGTA,0.345 ± 0.066
17,ACCATA,1.36 ± 0.0475
18,GCCAGA,0.414 ± 0.0657
19,GGTGCA,0.479 ± 0.0732
20,CTCTTA,1.46 ± 0.111
